Inconclusive results are not listed. The source made the active and inactive calls. The call rests on the fitted dose curve; in most records, active means well fitted cell-killing curve with a large enough effect; inconclusive means small, poorly fitted or top-dose-only effect; inactive means flat fitted curve, though single readings scatter.
Test: Cellular viability qHTS for adrenocortical cancer (ACC) cell line NCI-H295R (AID 1963990); further: nearly all actives have a fitted effect of over 60% in size;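 on activity change, negative = viability loss: 0% = DMSO only wells and -100% = full killing with cytotoxic reference compound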
Details: CellTiter-Glo ATP luminescence, 48 h; series mostly up to 46.1 µM; activity change, negative = viability loss: at the top concentration
Summary of the method: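 Compound titrations (up to 46 uM final) are applied to NCI-H295R cultures for 48 h at 37C. Viable cell number is estimated by CellTiter-Glo signal, normalised to DMSO and doxorubicin controls.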
In the case of `O=C(CCCCl)c1ccc(F)cc1`, the “activity change, negative = viability loss” value is reported as -2.22% (inactive).
With `COc1ccccc1N1CCNCC1` the “activity change, negative = viability loss” value was -4.23% (inactive).
In the case of `CC(C)(C)NCC(O)c1cc(Cl)c(N)c(Cl)c1` (configuration not stated), the “activity change, negative = viability loss” value is reported as -10.9% (inactive).
In the case of `O=C1c2ccccc2C(=O)c2ccccc21`, the “activity change, negative = viability loss” value is reported as -2.47% [at 20 µM] (inactive).
For `CC1OC(C)OC(C)O1` (configuration not stated), the “activity change, negative = viability loss” value was 1.98% (inactive).
For `CCNc1nc(Cl)nc(NCC)n1`, the “activity change, negative = viability loss” value was -16.9% (inactive).
In the case of `c1ccc2c(c1)sc1ccccc12`, the “activity change, negative = viability loss” value is reported as -0.145% (inactive).
With `C[C@@H](C1CC[C@@]2(O)C3=CC(=O)[C@@H]4C[C@@H](O)[C@@H](O)C[C@]4(C)[C@H]3CC[C@]12C)[C@H](O)CCC(C)(C)O` (some centres not stated) the “activity change, negative = viability loss” value was -3.42% (inactive).
With `CCN(Cc1ccc(Cl)nc1)/C(=C/[N+](=O)[O-])NC` the “activity change, negative = viability loss” value was -13.1% (inactive).
In the case of `CC[N+](CC)(CC)CC`, the “activity change, negative = viability loss” value is reported as -21.8% (inactive).
For `NP(N)(=O)NC(=O)c1ccc(F)cc1`, the “activity change, negative = viability loss” value was -3.13% (inactive).
For `COP(=S)(OC)Oc1cc(Cl)c(Cl)cc1Cl`, the “activity change, negative = viability loss” value was -6.16% (inactive).
With `NCC(CC(=O)O)c1ccc(Cl)cc1` (configuration not stated) the activity change, negative = viability loss was -4.36% [at 0.587 µM] (inactive).
With `CCCN(CCC)c1c([N+](=O)[O-])cc(S(N)(=O)=O)cc1[N+](=O)[O-]` the Potency was 7.94 µM (active).
For `CCC1(C2=NCCN2)Cc2ccccc2O1` (configuration not stated), the “activity change, negative = viability loss” value was -3.42% (inactive).
With `CC(Cc1ccc(O)cc1)NCC(O)c1cc(O)cc(O)c1` (configuration not stated) the “activity change, negative = viability loss” value was -16.3% (inactive).
For `C1CN2CCC1CC2`, the “activity change, negative = viability loss” value was -2.9% (inactive).
In the case of `OC(O)C(Cl)(Cl)Cl`, the “activity change, negative = viability loss” value is reported as -5.6% (inactive).
In the case of `CC1NCCOC1c1ccccc1` (configuration not stated), the “activity change, negative = viability loss” value is reported as -1.27% (inactive).
For `COC(=O)[C@@H](N)CCCN/C(N)=N/[N+](=O)[O-]`, the “activity change, negative = viability loss” value was -14% (inactive).
With `COC(=O)C(Cl)C(=O)OC` the “activity change, negative = viability loss” value was -9.07% (inactive).
For `CC(C)NC(C)C`, the “activity change, negative = viability loss” value was 7.21% (inactive).
In the case of `C[N+](C)(C)CCOC(=O)C(O)(c1ccccc1)c1ccccc1`, the “activity change, negative = viability loss” value is reported as -5.99% (inactive).
With `O=C(O)COc1ccccc1` the “activity change, negative = viability loss” value was -21.5% (inactive).
In the case of `CN(C)CCc1ccc(O)cc1`, the “activity change, negative = viability loss” value is reported as -7.48% (inactive).
For `NN=C(N)N`, the “activity change, negative = viability loss” value was -10.9% (inactive).
For `CN1C(=O)CN=C(c2ccccc2)c2cc([N+](=O)[O-])ccc21`, the “activity change, negative = viability loss” value was 7.13% (inactive).
With `CC(C)(C)NCC(O)c1cc(Cl)c(N)c(C(F)(F)F)c1` (configuration not stated) the “activity change, negative = viability loss” value was -2.94% (inactive).
In the case of `CCOC(=O)NC(O)C(Cl)(Cl)Cl` (configuration not stated), the “activity change, negative = viability loss” value is reported as 1.25% (inactive).
With `O=c1[nH]oc2c1CCNC2` the “activity change, negative = viability loss” value was 2.99% (inactive).
For `CC(C)(N)Cc1ccc(Cl)cc1`, the “activity change, negative = viability loss” value was -14.1% (inactive).
With `ClCCN1CCCC1` the “activity change, negative = viability loss” value was -26.1% (inactive).

— PubChem BioAssay (NCATS)
Potency means the concentration at half of the fitted maximal effect.
